From PubChem
Tau ThT inhib – inhibitors of human tau fibril formation, thioflavin T binding. P10636. Potency, µM (doses to about 57.4 µM), usual class: inhibitors. recombinant tau K18 P301L, heparin-induced fibrillization, ThT fluorescence. hit rate 2.1% among 270,000; also: nearly all actives have a fitted effect of over 55% in size
Target sequence (P10636 561-689 P618L limits assumed): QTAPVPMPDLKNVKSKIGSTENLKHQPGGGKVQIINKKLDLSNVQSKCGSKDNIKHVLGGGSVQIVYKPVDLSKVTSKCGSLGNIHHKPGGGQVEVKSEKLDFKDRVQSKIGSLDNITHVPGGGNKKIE
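K18 P301L tau (15 uM + 0.24 uM Alexa 594-tagged), heparin 20 uM, NaOAc pH 7, 6 h 37 C; ThT 30 uM, 1 h RT, ex 450/em 510 nm.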
JMJD2E inh – inhibitors of human JMJD2E histone demethylase; B2RXH2; JMJD2E catalytic domain, FDH-coupled NADH fluorescence (FDH is formaldehyde dehydrogenase); Potency, µM (series often up to 57.1 µM), most hits filed as inhibitors; hit rate 1.6% among 230,000; active = well fitted inhibition curve with a large enough effect, not every such curve was filed as active; inconclusive = small, poorly fitted or top-dose-only effect, or another doubt; inactive = no such curve, though single readings can be large or run the other way; also: nearly all actives have a fitted effect of over 50% in size
Target sequence (B2RXH2 1-337 limits assumed): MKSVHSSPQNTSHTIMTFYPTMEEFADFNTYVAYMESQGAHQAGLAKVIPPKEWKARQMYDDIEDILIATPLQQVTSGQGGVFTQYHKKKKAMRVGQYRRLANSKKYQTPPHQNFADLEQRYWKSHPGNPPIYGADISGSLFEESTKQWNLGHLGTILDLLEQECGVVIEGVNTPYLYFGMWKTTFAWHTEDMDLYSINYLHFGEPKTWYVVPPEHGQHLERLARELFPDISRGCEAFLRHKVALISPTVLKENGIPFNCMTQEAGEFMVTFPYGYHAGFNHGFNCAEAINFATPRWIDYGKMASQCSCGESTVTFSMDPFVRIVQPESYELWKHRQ
Tau FP inhib – inhibitors of human tau fibril formation; P10636; K18 P301L tau heparin fibrillization, Alexa594 FP, 6 h; Potency, µM (top dose mostly 57.7 µM), hits mostly inhibitors; hit rate 0.39% among 280,000; AID 1468; also: nearly all actives have a fitted effect of over 55% in size
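Heparin (20 uM) drove fibril formation of recombinant tau K18 P301L, 15 uM unlabeled with 0.24 uM Alexa 594 label, for 6 hr at 37 C in 100 mM sodium acetate pH 7. Fluorescence polarization (555/632 nm) read 1 hr after 30 uM ThT.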
FBPA coupling cs – counter-screen for Giardia aldolase inhibitors: coupling enzyme system; coupling enzyme system counterscreen, AmpLite Red fluorescence; hit rate 0.67% among 290,000; activity change, negative = inhibition, % at 58.2 µM, hits read low; in the data active = activity change below about -30%
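Coupling enzymes only (glyceraldehyde-3-phosphate) + compound, at 57.5 uM final, 10 min RT; add substrate/coupling/AmpLite Red mix, 20 min RT; fluorescence ex 525/em 598 nm. Actives flag coupling-system interference.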
Sfp PPTase inh – inhibitors of Bacillus subtilis Sfp phosphopantetheinyl transferase | Q9F4F7 | Biochemical Sfp PPTase activity, qHTS | Potency, µM, actives largely listed as inhibitors | hit rate 3.5% among 310,000;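 also: the enzyme is Sfp with the accession as filed and its product quenches rhodamine fluorescence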
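Buffer: 50 mM Hepes-Na pH 7.6, 10 mM MgCl2, 0.01% Nonidet P-40, 0.01% BSA. Enzyme 15 nM, pre-exposed to compound 15 min; substrates then added and fluorescence change tracked over 30 min.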
Tau fluor counter – counter-screen for tau fibril formation inhibitors. hit rate 0.93% among 280,000. tau K18 P301L Alexa594 fluorescence, heparin fibrillization. AID 1463. Potency, µM (series often up to 57.7 µM); also: nearly all actives have a fitted effect of over 55% in size
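Human tau K18 P301L (15 uM unlabeled, 0.24 uM Alexa 594-labeled) in 100 mM sodium acetate pH 7 with 20 uM heparin, 6 hr at 37 C. ThT 30 uM added, 1 hr ambient; Alexa 594 FP and total fluorescence read at 555/632 nm.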
Each line names hits and unclear results; the compound was inactive in the other large screens; ! = a repeat was not active; [ ] = another dose, or the depositor's remark. Most compounds without a hit are left out; they make up all but 5.3% or so of the library. Unless noted, calls follow the shape of the dose curve; as a rule, active = well fitted curve in the direction sought with a large enough effect; inconclusive = small, poorly fitted or top-dose-only effect, or another doubt; inactive = no such curve, though single readings can be large; an effect the other way counts as inactive or inconclusive.

CCOC(=O)C(C)Sc1nc2c(c(-c3cccs3)c1C#N)CCC2 (centres undefined)	Sfp PPTase inh 50µM
COc1ccc([C@H]2Oc3cc(O)cc(O)c3C(=O)C2[C@@H]2C(=O)c3c(O)cc(O)cc3O[C@@H]2c2ccc(OC)cc2)cc1 (some centres undefined)	Tau ThT inhib inconclusive, Tau FP inhib 18µM
NS(=O)(=O)c1cccc(NC(=O)COc2ncnc3c2cnn3-c2ccccc2)c1	none
CCOc1ccc(CNC(=O)c2cnc3sc(N4CCOCC4)nn3c2=O)cc1OC	none (no result: JMJD2E inh, FBPA coupling cs, Sfp PPTase inh)
CCOC(=O)CSc1nc2c(c(-c3ccc(C)o3)c1C#N)CCCC2	JMJD2E inh inconclusive, Sfp PPTase inh 14µM
CNCc1ccccc1Sc1cc(O)ccc1O	Tau ThT inhib 18µM, JMJD2E inh inconclusive, Tau FP inhib 32µM, Sfp PPTase inh 22µM, Tau fluor counter 18µM[quencher]
CCN(C(=O)COc1cccc2cccnc12)C1CCS(=O)(=O)C1 (centres undefined)	Tau ThT inhib 25.1µM, JMJD2E inh inconclusive, Tau FP inhib inconclusive
CCc1c2c(nc3ccc4c(c13)OCCO4)-c1nc3ccccc3c(=O)n1C2	none (no result: Tau ThT inhib, JMJD2E inh, Tau FP inhib, Tau fluor counter)
CCc1ccc(Nc2cc(C)nc3nc(Cc4ccc(Cl)cc4)nn23)cc1	none (no result: JMJD2E inh, FBPA coupling cs, Sfp PPTase inh)
COCCn1c(SCC(=O)c2ccc(F)cc2)nnc1C(C)C	JMJD2E inh inconclusive, Sfp PPTase inh 56µM
Cc1cccc(N2C(S)=C(C#N)C(=O)NC2c2ccco2)c1 (centres undefined)	JMJD2E inh inconclusive
CCCn1c(C)cc(C(=O)COc2ccc(C)nc2[N+](=O)[O-])c1C	none
CN(C(=O)c1c[nH]c2ccc(S(=O)(=O)Nc3cccc(C(F)(F)F)c3)cc2c1=O)C1CCCCC1	none (no result: JMJD2E inh, FBPA coupling cs, Sfp PPTase inh)
CCCCn1nc(NC(=O)c2cccc(Cl)c2)c2cc3cccc(C)c3nc21	none (no result: JMJD2E inh, FBPA coupling cs, Sfp PPTase inh)
Cc1cc(N=NC(=O)c2ccccc2)ccc1O	Tau ThT inhib inconclusive, JMJD2E inh inconclusive, Tau FP inhib inconclusive, Sfp PPTase inh 50.1µM
Cc1[nH]c2ccccc2c1Cc1nnc(SCc2ccccc2)o1	Tau ThT inhib inconclusive, Tau FP inhib inconclusive, Tau fluor counter 17.8µM[quencher]
O=C1C2C3c4ccccc4C(c4ccccc43)C2C(=O)N1Cc1ccco1 (centres undefined)	Sfp PPTase inh 45µM
C[n+]1ccccc1/C=N/O	none
CCOc1ccc(CCNCc2c(C(=O)O)n(Cc3ccc(C)cc3)c3cc(OC)ccc23)cc1	Tau FP inhib inconclusive (no result: JMJD2E inh, FBPA coupling cs, Sfp PPTase inh)
COc1ccccc1C(=O)NCCn1cc(SCc2ccc(C)cc2)c2ccccc21	Tau ThT inhib inconclusive, Tau fluor counter inconclusive (no result: JMJD2E inh, FBPA coupling cs, Sfp PPTase inh)
COc1ccc(-c2nnc(SCC(=O)Nc3cccc(C(F)(F)F)c3)nc2-c2ccc(OC)cc2)cc1	Tau ThT inhib inconclusive, Tau FP inhib inconclusive (no result: JMJD2E inh, FBPA coupling cs, Sfp PPTase inh)
Cc1cc(C)nc(N/N=C/c2ccccc2OCc2ccccc2)n1	none
COc1ccc(/C=C/C(=O)c2ccc(C)s2)cc1	Tau ThT inhib inconclusive, JMJD2E inh inconclusive, Sfp PPTase inh inconclusive
Cc1cc(/C=C2\NC(=O)NC2=O)c(C)n1-c1ccc(N2CCOCC2)cc1	Tau ThT inhib inconclusive, JMJD2E inh 15.8µM, Tau FP inhib inconclusive, Tau fluor counter inconclusive
Cc1sc2ncn(CC(=O)N3CCN(c4ccccc4F)CC3)c(=O)c2c1S(=O)(=O)N1CCN(c2ncccn2)CC1	none (no result: JMJD2E inh, FBPA coupling cs, Sfp PPTase inh)
O=C(COc1ncnc2c1cnn2-c1ccccc1)Nc1ccc(S(=O)(=O)N2CCCCC2)cc1	Tau FP inhib 17.8µM, Tau fluor counter inconclusive
COC(=O)CSc1nc2c(c(-c3ccc(O)cc3)c1C#N)CCCC2	Tau FP inhib inconclusive, Tau fluor counter inconclusive
CCCCCCCCCCCCCCCCOC[C@H](COP(=O)([O-])OCC[N+](C)(C)C)OC(=O)NC	none
Cc1cc(C)c2nc(N3CCCC(C(=O)NCc4cccc(Cl)c4)C3)sc2c1 (centres undefined)	Tau ThT inhib inconclusive, Tau fluor counter inconclusive (no result: JMJD2E inh, FBPA coupling cs, Sfp PPTase inh)
COc1ccc(NC2C=CS(=O)(=O)C2)c(OC)c1 (centres undefined)	Tau ThT inhib inconclusive, FBPA coupling cs -41.4, Sfp PPTase inh 79.4µM
COC(=S)Nc1cccc(C(F)(F)F)c1	none
Cc1ccc(C(=O)O)cc1NC(=S)NC(=O)c1ccc(COc2ccccc2)cc1	Sfp PPTase inh 50.1µM (no result: Tau ThT inhib, JMJD2E inh, Tau FP inhib, FBPA coupling cs, Tau fluor counter)
